{"source": "PubChem BioAssay AID602293", "about": "(National Center for Advancing Translational Sciences (NCATS), 2012)", "note": "Hit rate of the full screen: of about 1,300 compounds, about 30 (2%) were called active. Roughly 10% stayed inconclusive and do not appear here. This is one part of a sample in which actives are shown more often than they occur. The call rests on the fitted dose curve; in most records, active means well fitted inhibition curve with a large enough effect; inconclusive means small, poorly fitted or top-dose-only effect; inactive means flat fitted curve, though single readings scatter. On the % scale 0 is the no-effect control and ±100 the full control effect; potency means the concentration at half of the fitted maximal effect.", "data": [{"assay": "qHTS for antagonists of the Thyroid Stimulation Hormone Receptor: Hit Validation in HTRF Activity in a Luteinizing Hormone Receptor Cell Line", "details": "LHR-expressing cell line, cAMP HTRF, antagonist mode; series mostly up to 58 µM; activity change, negative = inhibition: at the top concentration", "text": "The thyroid-stimulating hormone receptor (TSHR) is a member of the 7 trans-membrane-spanning receptor (7TMR) family of cell surface receptors. TSHR-mediated hyperthyroidism is important in thyroid pathology. The development of small molecule antagonists of TSHR may lead to therapeutic approaches for TSHR-mediated hyperthyroidism caused by constitutively activating mutations or stimulating auto-antibodies associated with Graves' disease. Graves' disease is the leading cause of hyperthyroidism and is caused by autoantibodies that stimulate TSHR (TsAbs) causing thyroid growth and unregulated overproduction of thyroid hormones and existing treatments have liabilities (agranulocytosis). In addition, TSHRs are known to be expressed in multiple extrathyroidal tissues including bone, brain, kidney, testis, fat and cells of the immune system but the role of the TSHR in these tissues is not clear. Therefore, TSHR antagonists/inverse agonists could be used as probes of extrathyroidal TSHR function. Finally, TSHR inverse agonists, which are a subclass of antagonists that inhibit agonist-independent (or basal or constitutive) TSHR signaling, could be used to inhibit TSH-independent signaling in patients with recurrent or metastatic thyroid cancer who are receiving thyroid hormone to suppress TSH.\nIn collaboration between scientist from the NCGC and the NIDDK, a miniaturized HTRF high-throughput screen was developed. It's a cell based assay, where an anti cAMP antibody contains a fluorescent cryptate tag (excitation 337 nm; emission 620 nm) and the acceptor is cAMP-d2 (excitation 620 nm; emission 665 nm). When antibody and cAMP-d2 interact and are excited by a 337 nm light, a FRET occurs resulting in emission at 665 nm. The assay is competition between cAMP-d2 and cAMP (from the cell lysate). The homogeneous protocol allows for one step dispense after stimulation that is automation friendly. In order to confirm specificity of the compounds to the TSHR, a confirmatory assay was conducted on a similar family member, the Luteinizing Hormone (LH) receptor, transfected into a HEK 293 cell line, using an orthogonal detection technology to measure cAMP stimulation: antibody-based Homogeneous Time Resolved Fluorescence (HTRF).\nNIH Chemical Genomics Center [NCGC]\nNIH Molecular Libraries Probe Centers Network [MLPCN]\nAssay Provider: Marvin Gershengorn, NIDDK\nHomogeneous Time Resolved Fluorescence (HTRF) cAMP Assay. HEK 293 cells stably transfected with a vector containing the LH receptor and maintained under hygromycin selection were obtained from the laboratory of Dr. Marvin Gershengorn. Compounds were assayed using a HTRF cAMP detection kit (Cisbio) on the LH receptor transfected cell line. Briefly, 750 cells were plated in 2.5 ul/well of complete media (DMEM containing 10 % FCS, and 100 uM RO 20-1724) in 1536 well solid bottom white plates and 23 nl/well compound in DMSO solution or controls was added. Following 30 minute incubation at room temperature, 2.5 ul/well of labeled d2 cAMP and 2.5 ul/well of anti-cAMP antibody (both diluted 1:20 in lysis buffer) were added to each well using a flying reagent dispenser (Aurora Discovery, San Diego) . Plates were measured using the Envision plate reader (PerkinElmer, Boston, MA) with excitation at 330 nm and emissions of 615 nm and 660 nm.", "values": [{"smiles": "O=C(COc1ccc(Cl)cc1)Nc1ncc([N+](=O)[O-])s1", "activity change, negative = inhibition": "-0.689% (inactive)"}, {"smiles": "COc1cccc(NC(=O)Nc2nc(-c3ccc(OC)c(OC)c3)cs2)c1", "Potency": "13.5 µM (active)"}, {"smiles": "CN(c1cccc(NC(=O)c2ccc(Cl)c(S(=O)(=O)Nc3ccccc3)c2)c1)S(C)(=O)=O", "activity change, negative = inhibition": "1.14% (inactive)"}, {"smiles": "CCn1nc([N+](=O)[O-])c(C(C#N)c2nc3cc(C(F)(F)F)ccc3s2)c(Cl)c1=O", "note": "(stereo not given)", "activity change, negative = inhibition": "-0.764% (inactive)"}, {"smiles": "Cc1cc(OCC(=O)Nc2cccc(S(=O)(=O)N3CCCC3)c2)ccc1Cl", "activity change, negative = inhibition": "-2.78% (inactive)"}, {"smiles": "COc1cc(C(C)=O)ccc1OCC(=O)Nc1ccc(Cl)c(S(=O)(=O)N2CCOCC2)c1", "activity change, negative = inhibition": "-7.28% (inactive)"}, {"smiles": "CCS(=O)(=O)c1ncc(Cl)c(C(=O)Nc2ccc(S(=O)(=O)N(C)c3ccccc3)cc2)n1", "Potency": "42.6 µM (active)"}, {"smiles": "CCc1ccc(-c2cc(C)no2)cc1S(=O)(=O)N1CCN(c2ccccn2)CC1", "activity change, negative = inhibition": "-2.05% (inactive)"}, {"smiles": "CC1CC1C(=O)N1CCN(S(=O)(=O)c2cc(C(F)(F)F)cc(C(F)(F)F)c2)CC1", "note": "(stereo not given)", "activity change, negative = inhibition": "2.61% (inactive)"}, {"smiles": "O=C(CSc1ccc(F)cc1)N1CCC(c2nc3ccccc3s2)CC1", "activity change, negative = inhibition": "-2.02% (inactive)"}, {"smiles": "CSc1nsc(NC(=O)OCc2ccc(Cl)cc2)n1", "activity change, negative = inhibition": "-0.863% (inactive)"}, {"smiles": "CCn1c(=NC(=O)CSC(C)=O)sc2cc(OC)ccc21", "activity change, negative = inhibition": "-1.89% (inactive)"}, {"smiles": "COc1ccc(CC(=O)Nc2cccc(-c3nnc(-c4cccc(C)c4)o3)c2)cc1OC", "Potency": "21.3 µM (active)"}, {"smiles": "N=c1oc2ccccc2cc1C(=O)NC1CCCCCC1", "activity change, negative = inhibition": "-0.828% (inactive)"}, {"smiles": "CC1Cc2ccccc2N1C(=O)COC(=O)/C=C/c1cccc(F)c1", "note": "(stereo not given)", "activity change, negative = inhibition": "-1.41% (inactive)"}, {"smiles": "Cc1ccc(C(=O)C2=C(O)C(=O)N(c3ncccn3)C2c2ccccc2F)o1", "note": "(stereo not given)", "activity change, negative = inhibition": "-6.53% (inactive)"}, {"smiles": "Cc1ccc2cccc(Oc3ncnc4scc(-c5ccccc5)c34)c2n1", "activity change, negative = inhibition": "-7.58% (inactive)"}, {"smiles": "CC(=O)NC1=C(Nc2ccc(N(C)C)cc2)C(=O)c2ccccc2C1=O", "activity change, negative = inhibition": "-3.23% (inactive)"}, {"smiles": "O=Cc1c[nH]c2ccc(C(=O)c3ccccc3)cc12", "activity change, negative = inhibition": "-1.03% (inactive)"}, {"smiles": "COc1cccc(-c2nc(-c3ccc(NC(=O)c4cccnc4)cc3)no2)c1", "activity change, negative = inhibition": "-3.43% (inactive)"}, {"smiles": "Cc1ccc(NS(=O)(=O)c2cc(C(=O)Nc3cccc([N+](=O)[O-])c3)ccc2C)cc1", "activity change, negative = inhibition": "-4.12% (inactive)"}, {"smiles": "COc1ccc(/C=N/NC(=O)c2ccoc2C)cc1COc1c(C)cccc1C", "activity change, negative = inhibition": "-7.58% (inactive)"}, {"smiles": "COc1ccc(CN(C)C(=O)COC(=O)c2ccc(-c3ccccc3)cc2)c(OC)c1OC", "activity change, negative = inhibition": "-1.51% (inactive)"}, {"smiles": "COC(=O)c1ccc(CN2C(=O)NC(Cc3c[nH]c4ccccc34)C2=O)cc1", "note": "(stereo not given)", "activity change, negative = inhibition": "0.496% (inactive)"}, {"smiles": "O=C1C(SCCO)=C(SCCO)C(=O)c2ccccc21", "Potency": "26.9 µM (active)"}, {"smiles": "Cn1c2c(c(=O)[nH]c1=O)C(c1ccc(O)cc1)C1=C(N2)c2ccccc2C1=O", "note": "(stereo not given)", "activity change, negative = inhibition": "-0.454% (inactive)"}, {"smiles": "COc1ccc(NS(=O)(=O)c2cc(-c3cnc(C4CC4)o3)ccc2C)cc1", "activity change, negative = inhibition": "-3.75% (inactive)"}, {"smiles": "CC(Sc1nn(-c2ccc(F)cc2)c(=S)s1)C(=O)c1c(N)n(C)c(=O)n(C)c1=O", "note": "(stereo not given)", "activity change, negative = inhibition": "-2.58% (inactive)"}, {"smiles": "O=C(Nc1nc(-c2ccc(Cl)cc2Cl)cs1)c1ccc(OCC2CCCO2)cc1", "note": "(stereo not given)", "activity change, negative = inhibition": "-6.16% (inactive)"}, {"smiles": "O=C(CSc1nc2cc(Cl)c(Cl)cc2[nH]1)c1ccc2c(c1)OCO2", "activity change, negative = inhibition": "2.41% (inactive)"}, {"smiles": "O=c1c(Sc2ccccc2)c(C(F)(F)F)[nH]n1-c1ccccc1", "activity change, negative = inhibition": "2.36% (inactive)"}, {"smiles": "Cn1c(=O)c(C(=O)NNC(=O)c2cccc(Cl)c2)c(O)c2ccccc21", "activity change, negative = inhibition": "-1.11% (inactive)"}, {"smiles": "O=C(Nc1ccc(Cl)c(S(=O)(=O)N2CCOCC2)c1)c1ccc(OCC2CCCO2)cc1", "note": "(stereo not given)", "Potency": "37.9 µM (active)"}, {"smiles": "COc1ccc(-c2cc(-c3nc4ccccn4c3NCc3ccccc3)ccc2OC)cc1", "Potency": "9.53 µM (active)"}, {"smiles": "O=S(=O)(Nc1cccc(-c2cn3cccnc3n2)c1)c1ccc(-c2ccccc2)cc1", "activity change, negative = inhibition": "-0.336% (inactive)"}, {"smiles": "Cc1cccc(/C=C/C(=O)c2cc(Br)ccc(=O)c2O)c1", "activity change, negative = inhibition": "-0.0449% (inactive)"}, {"smiles": "CCCSc1nsc(NC(=O)Nc2ccc(F)cc2F)n1", "activity change, negative = inhibition": "-2.2% (inactive)"}, {"smiles": "Cc1c(Cl)sn(-c2ccc(Cl)cc2)c1=O", "activity change, negative = inhibition": "-7.13% (inactive)"}, {"smiles": "CCOC(=O)c1sc(NC(=O)CSc2n[nH]c(-c3ccncc3)n2)c(C#N)c1C", "activity change, negative = inhibition": "0.55% (inactive)"}, {"smiles": "Nc1nc(SCc2ccccc2Cl)ns1", "activity change, negative = inhibition": "2.13% (inactive)"}, {"smiles": "CC1CCc2nc(NC(=O)CSc3nc4ccccc4o3)sc2C1", "note": "(stereo not given)", "activity change, negative = inhibition": "-3.41% (inactive)"}, {"smiles": "COc1cc([N+](=O)[O-])cc(/C=C2/SC(=S)N(Cc3ccccc3)C2=O)c1O", "activity change, negative = inhibition": "-3.99% (inactive)"}, {"smiles": "Cc1ccc(-c2nc3ccc(C(=O)O)cc3nc2-c2ccc(C)cc2)cc1", "activity change, negative = inhibition": "-1.76% (inactive)"}, {"smiles": "CCCCCCOc1ccc(NC(=O)CC2C(=O)N(CC)C(=S)N2Cc2ccco2)cc1", "note": "(stereo not given)", "activity change, negative = inhibition": "0.236% (inactive)"}, {"smiles": "CCOC(=O)CCS(=O)(=O)c1nc(-c2ccccc2)cc(C(F)(F)F)n1", "activity change, negative = inhibition": "0.21% (inactive)"}, {"smiles": "CCn1nc(C)cc1-c1nnc(Sc2ncc([N+](=O)[O-])s2)n1C", "Potency": "37.9 µM (active)"}, {"smiles": "Cc1c(N=Nc2c(-c3ccc([N+](=O)[O-])cc3)[nH]n(C(N)=S)c2=O)cccc1[N+](=O)[O-]", "activity change, negative = inhibition": "2.29% (inactive)"}, {"smiles": "Cc1cccc(CSCCNC(=O)c2ccc(N(C)S(=O)(=O)c3ccccc3)cc2)c1", "activity change, negative = inhibition": "-1.47% (inactive)"}, {"smiles": "COc1ccc(CNC(=O)C(c2ccco2)N(C(=O)c2snc(C(N)=O)c2N)c2cccc(OC)c2)cc1", "note": "(stereo not given)", "Potency": "13.5 µM (active)"}, {"smiles": "CC(C)c1ccccc1OCCNC(=O)c1cccnc1", "activity change, negative = inhibition": "2.01% (inactive)"}]}]}
